# Reference: PubChem BioAssay
# Active and inactive are the calls of the source. Unless noted, how the calls were made is not given here.
# Assays:
# [1] = tested on: Wnt5a (protein binding on small-molecule microarray); experiment: small molecules binding Wnt5a protein – biophysical, small-molecule microarray, 635/667 nm fluorescence, primary screen (AID 1142); settings: 635 nm fluorescence, higher = more signal;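 further: fluorescence read at 667 nm with signal to noise per printed feature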
# [2] = ATP-based viability of Huh7 replicon cells – cell-based, CellTiter-Glo luminescence, basal, 48 h, cytotoxicity control for HCV replication inhibitor project, primary screen (AID 1143); settings: higher = more signal, called active from +8 up or from −8 down;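 further: Huh7 hepatoma cells carrying a hepatitis C replication reporter with no stimulus; test concentration not given here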
# [3] = Pseudomonas biofilm growth suppression – PAO1 strain, BacTiter-Glo luminescence, LB-PBS, primary screen (AID 1144); settings: P. aeruginosa PAO1 biofilm, 12 h, higher = more signal
# [4] = basal CRE-LacZ reporter activity in PC12 – cell-based, unstimulated, primary screen (AID 1145); settings: no forskolin, luminescence, 4.5 h, higher = more signal, called active from +8 up or from −8 down
# [5] = forskolin-driven CRE-LacZ activity in PC12 – cell-based, CRE-LacZ reporter, forskolin-stimulated, primary screen (AID 1146); settings: luminescence, 4.5 h, higher = more signal, called active from +8 up or from −8 down;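 further: PC12 cells with 6xCRE LacZ reporter stimulated by forskolin 10 µM; beta-galactosidase reporter signal reflecting CREB driven transcription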
# [6] = biological target: Streptavidin (Streptomyces avidinii) (UniProt P22629); experiment: compounds binding control protein streptavidin – biophysical, small-molecule microarray, 635/667 nm fluorescence, artefact control for SMM compound annotation, primary screen (AID 1147); settings: higher = more signal;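 further: signal reflects streptavidin binding to arrayed compounds as a control protein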
# [7] = probe aInhba binding on compound microarray – biochemical, small-molecule microarray, 635/667 nm fluorescence, primary screen (AID 1148); settings: higher = more signal;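 further: score merges 667nm spot fluorescence with signal-to-noise for antibody binding to printed compounds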
# [8] = biological target: Torsin-1A (Homo sapiens) (UniProt O14656); experiment: TOR1A wild-type binding on microarray – cell lysate, small-molecule microarray, lysate, 635/667 nm, primary screen (AID 1149); settings: COS7 hTOR1A-WT lysate, 635 nm fluorescence, higher = more signal
# [9] = biological target: Torsin-1A (Homo sapiens) (UniProt O14656); experiment: torsin A mutant lysate binding on microarrays – cell lysate, small-molecule microarray, COS7 lysate, 635/667 nm fluorescence, primary screen (AID 1150); settings: COS7 hTOR1A mutant lysate, 635 nm fluorescence, higher = more signal;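 further: score pools 667 nm emission and signal to noise measuring lysate protein binding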
# [10] = tested on: Sonic hedgehog protein (Shh); experiment: Sonic hedgehog microarray binding compounds – biochemical, small-molecule microarray, 635/667 nm fluorescence, primary screen (AID 1151); settings: 635 nm fluorescence, higher = more signal;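 further: Shh protein binding to compounds spotted on small-molecule microarray slides; score combines spot fluorescence intensity with signal-to-noise across triplicate slides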
# [11] = optical density shifts of acrAB sulA E. coli – strain DRC41, OD650, 48 h, E. coli filamentation inducer project, primary screen (AID 1152); settings: higher = more signal, called active from +8 up or from −8 down;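 further: E. coli MC1000 strain DRC41 lacking acrAB efflux pump and sulA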
# [12] = probe aLefty1 binding on compound microarray – biochemical, small-molecule microarray, 635/667 nm fluorescence, primary screen (AID 1153); settings: higher = more signal;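 further: score merges spot fluorescence with signal-to-noise ratio from the scanned slide images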
# [13] = plasmodial surface anion channel blockers, osmotic lysis – cell-based, P. falciparum Indochina, OD700, 1 h, primary screen (AID 1154); settings: P. falciparum Indochina infected RBC osmotic lysis, higher = more signal, called active from +8 up or from −8 down
# [14] = plasmodial surface anion channel blockers, osmotic lysis – cell-based, P. falciparum Indochina, OD700, 2 h, primary screen (AID 1155);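 further: lysis reports solute entry through the parasite surface anion channel PSAC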; settings: P. falciparum Indochina infected erythrocytes, higher = more signal, called active from +8 up or from −8 down
# [15] = changes in parasitized red cell lysis, either direction – P. falciparum Indochina, OD700, 3 h, PSAC antagonist project, primary screen (AID 1156); settings: P. falciparum-infected erythrocytes, osmotic lysis, higher = more signal, called active from +8 up or from −8 down
# [16] = plasmodial surface anion channel blockers, osmotic lysis – cell-based, P. falciparum Indochina, OD700, 18 h, primary screen (AID 1157); settings: P. falciparum Indochina infected erythrocytes, osmotic lysis OD700, 18 h; higher = more signal, called active from +8 up or from −8 down
# [17] = S6 kinase pathway phospho-S6 level changes – cell-based, A549, cytoblot, luminescence, serum-stimulated, primary screen (AID 1158); settings: 5 h, higher = more signal;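 further: serum-stimulated A549 lung adenocarcinoma cells; signal is phosphorylated S6 detected by cytoblot immunostaining with HRP secondary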
# [18] = biological target: NADPH oxidase 2 (Homo sapiens) (UniProt P04839); experiment: compounds shifting NOX2 Amplex Red fluorescence – cell-based, HEK293-NOX2, PMA-stimulated, NOX inhibitor project, primary screen (AID 1159); settings: 45 min, higher = more signal, called active from +8 up or from −8 down; further: test concentration not given here
# [19] = biological target: NADPH oxidase 4 (Homo sapiens) (UniProt Q9NPH5); experiment: compounds shifting NOX4 Amplex Red fluorescence – cell-based, HEK293-NOX4, tetracycline-induced, NOX inhibitor project, primary screen (AID 1160); settings: HEK293-NOX4, Amplex Red H2O2 fluorescence, 45 min; higher = more signal, called active from +8 up or from −8 down
# [20] = biological target: NADPH oxidase 5 (Homo sapiens) (UniProt Q96PH1); experiment: compounds shifting NOX5 Amplex Red fluorescence – cell-based, HEK293-NOX5, NOX inhibitor project, primary screen (AID 1161); settings: HEK293-NOX5, ionomycin, 45 min, higher = more signal
# Chain of NADPH oxidase 5 (Homo sapiens) (Q96PH1 whole entry, looked up): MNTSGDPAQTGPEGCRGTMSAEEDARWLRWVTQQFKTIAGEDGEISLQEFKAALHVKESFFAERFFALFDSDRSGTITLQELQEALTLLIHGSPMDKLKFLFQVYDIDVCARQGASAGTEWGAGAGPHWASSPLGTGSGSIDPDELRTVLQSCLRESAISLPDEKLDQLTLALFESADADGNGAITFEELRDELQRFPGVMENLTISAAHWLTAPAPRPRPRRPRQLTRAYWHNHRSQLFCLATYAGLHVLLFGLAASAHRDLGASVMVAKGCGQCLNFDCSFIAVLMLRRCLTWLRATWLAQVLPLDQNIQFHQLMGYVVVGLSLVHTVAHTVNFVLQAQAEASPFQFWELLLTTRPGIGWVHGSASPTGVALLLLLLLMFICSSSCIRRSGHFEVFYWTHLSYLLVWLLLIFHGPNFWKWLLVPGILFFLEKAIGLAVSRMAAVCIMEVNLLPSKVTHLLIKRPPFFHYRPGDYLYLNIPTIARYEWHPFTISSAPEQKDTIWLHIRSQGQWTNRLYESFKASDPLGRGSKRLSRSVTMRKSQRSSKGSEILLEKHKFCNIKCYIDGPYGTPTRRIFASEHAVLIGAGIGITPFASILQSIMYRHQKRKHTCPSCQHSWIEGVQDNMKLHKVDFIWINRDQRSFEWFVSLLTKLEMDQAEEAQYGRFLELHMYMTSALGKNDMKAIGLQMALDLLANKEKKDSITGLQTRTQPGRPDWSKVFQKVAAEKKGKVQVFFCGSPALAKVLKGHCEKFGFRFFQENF
# Chain of NADPH oxidase 4 (Homo sapiens) (Q9NPH5 whole entry, looked up): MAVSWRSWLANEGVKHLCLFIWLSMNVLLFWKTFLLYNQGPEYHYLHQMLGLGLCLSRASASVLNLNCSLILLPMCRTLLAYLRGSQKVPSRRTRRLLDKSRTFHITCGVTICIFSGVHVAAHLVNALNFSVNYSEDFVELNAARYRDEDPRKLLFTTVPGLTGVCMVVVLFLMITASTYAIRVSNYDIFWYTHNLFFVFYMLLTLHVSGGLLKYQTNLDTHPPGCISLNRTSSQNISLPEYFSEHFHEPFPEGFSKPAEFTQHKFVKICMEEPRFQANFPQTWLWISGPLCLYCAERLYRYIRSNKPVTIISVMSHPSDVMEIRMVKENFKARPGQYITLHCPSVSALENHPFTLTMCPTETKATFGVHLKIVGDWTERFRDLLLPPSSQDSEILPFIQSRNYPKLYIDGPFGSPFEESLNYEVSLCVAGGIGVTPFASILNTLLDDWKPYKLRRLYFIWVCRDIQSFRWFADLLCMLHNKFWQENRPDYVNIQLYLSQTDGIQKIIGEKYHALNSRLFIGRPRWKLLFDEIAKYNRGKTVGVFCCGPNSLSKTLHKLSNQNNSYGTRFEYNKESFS
# Chain of NADPH oxidase 2 (Homo sapiens) (P04839 whole entry, looked up): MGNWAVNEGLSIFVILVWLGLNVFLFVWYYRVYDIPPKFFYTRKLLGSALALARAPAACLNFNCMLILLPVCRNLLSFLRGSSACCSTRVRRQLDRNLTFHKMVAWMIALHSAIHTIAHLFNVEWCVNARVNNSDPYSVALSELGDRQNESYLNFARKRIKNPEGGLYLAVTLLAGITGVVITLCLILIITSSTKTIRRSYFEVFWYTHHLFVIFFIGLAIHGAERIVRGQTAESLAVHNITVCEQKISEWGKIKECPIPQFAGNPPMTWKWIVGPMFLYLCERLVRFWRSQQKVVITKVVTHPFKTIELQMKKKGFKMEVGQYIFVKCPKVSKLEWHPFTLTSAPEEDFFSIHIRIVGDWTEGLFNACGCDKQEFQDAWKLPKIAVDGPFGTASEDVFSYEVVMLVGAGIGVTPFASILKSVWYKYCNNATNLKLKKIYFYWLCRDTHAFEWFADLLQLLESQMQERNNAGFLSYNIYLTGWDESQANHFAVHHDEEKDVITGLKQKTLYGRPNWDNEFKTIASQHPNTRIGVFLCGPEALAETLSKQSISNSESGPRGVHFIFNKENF
# Chain of Torsin-1A (Homo sapiens) (O14656 whole entry, looked up): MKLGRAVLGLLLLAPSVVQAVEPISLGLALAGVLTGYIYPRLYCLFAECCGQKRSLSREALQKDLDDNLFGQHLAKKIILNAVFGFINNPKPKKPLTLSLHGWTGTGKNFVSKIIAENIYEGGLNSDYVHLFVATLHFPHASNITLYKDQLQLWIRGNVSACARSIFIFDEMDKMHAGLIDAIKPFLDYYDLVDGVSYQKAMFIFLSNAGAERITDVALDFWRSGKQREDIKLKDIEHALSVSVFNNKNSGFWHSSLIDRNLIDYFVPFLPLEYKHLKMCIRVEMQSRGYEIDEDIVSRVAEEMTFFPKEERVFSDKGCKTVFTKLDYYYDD
# Chain of Streptavidin (Streptomyces avidinii) (P22629 whole entry, looked up): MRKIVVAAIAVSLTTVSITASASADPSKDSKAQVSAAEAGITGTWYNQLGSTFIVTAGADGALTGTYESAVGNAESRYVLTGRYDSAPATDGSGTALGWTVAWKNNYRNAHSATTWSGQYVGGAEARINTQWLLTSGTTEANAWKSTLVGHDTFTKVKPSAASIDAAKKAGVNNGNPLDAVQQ
smiles,measurement,setting,value
COC(=O)C1(Cc2ccccc2)C=C2C(=C(C(C)C)C(=O)C2C)CN1 (stereo not given),composite z-score,[1],0.131
same,z-score,[2],-0.576 (inactive)
same,z-score,[3],0.429 (inactive)
same,z-score,[4],0.59 (inactive)
same,z-score,[5],-0.173 (inactive)
same,composite z-score,[6],-0.333
same,composite z-score,[7],0.147
same,composite z-score,[8],0.334
same,composite z-score,[9],0.707
same,composite z-score,[10],-0.45
same,z-score,[11],-1.72 (inactive)
same,composite z-score,[12],0.276
same,z-score,[13],2.03 (inactive)
same,z-score,[14],0.326 (inactive)
same,z-score,[15],1.42 (inactive)
same,z-score,[16],0.592 (inactive)
same,z-score,[17],0.128
same,z-score,[18],-0.862 (inactive)
same,z-score,[19],-5.34 (inactive)
same,z-score,[20],-4.04
CN(C)C(=O)[C@]1(CCC(=O)OC(C)(C)C)N=C(c2ccc(OCCCO)cc2)O[C@@H]1c1ccccc1,composite z-score,[1],0.677
same,z-score,[2],0.325 (inactive)
same,z-score,[3],1.02 (inactive)
same,z-score,[4],0.493 (inactive)
same,z-score,[5],0.524 (inactive)
same,composite z-score,[6],-0.092
same,composite z-score,[7],-0.0791
same,composite z-score,[8],0.69
same,composite z-score,[9],2.2
same,composite z-score,[10],-0.857
same,z-score,[11],0.94 (inactive)
same,composite z-score,[12],0.217
same,z-score,[13],22.5 (active)
same,z-score,[14],6.32 (inactive)
same,z-score,[15],-0.0962 (inactive)
same,z-score,[16],0.84 (inactive)
same,z-score,[17],-0.408
same,z-score,[18],1.24 (inactive)
same,z-score,[19],0.419 (inactive)
same,z-score,[20],-0.229
C=CCC(OC(C)=O)[C@@H]1[C@@H](N(Cc2cc3ccccc3o2)C(=O)c2ccc(C)cc2)c2cc(OCCCO)ccc2N1C(=O)Cc1ccc2ccccc2c1 (stereo not given in full),composite z-score,[1],-0.109
same,z-score,[2],0.218 (inactive)
same,z-score,[3],-0.956 (inactive)
same,z-score,[4],2.37 (inactive)
same,z-score,[5],-0.072 (inactive)
same,composite z-score,[6],-0.172
same,composite z-score,[7],-0.0523
same,composite z-score,[8],-0.0509
same,composite z-score,[9],-0.0619
same,composite z-score,[10],0.0781
same,z-score,[11],2.52 (inactive)
same,composite z-score,[12],-0.103
same,z-score,[13],1.49 (inactive)
same,z-score,[14],0.434 (inactive)
same,z-score,[15],-0.884 (inactive)
same,z-score,[16],0.283 (inactive)
same,z-score,[17],0.866
same,z-score,[18],0.597 (inactive)
same,z-score,[19],0.921 (inactive)
same,z-score,[20],2.32
C=CCOC(=O)[C@@H]1[C@H]2C(=O)O[C@H](c3ccccc3)[C@H](c3ccccc3)N2[C@H](c2ccc(OCCOC(=O)[C@H]3C[C@H]4C(=O)N[C@@H](CCCCN(C)C)C(=O)N4[C@H]3c3cccc(OCCO)c3)cc2)[C@@]12C(=O)Nc1ccc(I)cc12,composite z-score,[1],0.402
same,z-score,[2],-0.015 (inactive)
same,z-score,[3],0.172 (inactive)
same,z-score,[4],-0.801 (inactive)
same,z-score,[5],0.387 (inactive)
same,composite z-score,[6],0.458
same,composite z-score,[7],0.019
same,composite z-score,[8],1.61
same,composite z-score,[9],1.52
same,composite z-score,[10],2.05
same,z-score,[11],-0.142 (inactive)
same,composite z-score,[12],0.0665
same,z-score,[13],1.19 (inactive)
same,z-score,[14],1.16 (inactive)
same,z-score,[15],-1.08 (inactive)
same,z-score,[16],0.865 (inactive)
same,z-score,[17],-0.714
same,z-score,[18],1.53 (inactive)
same,z-score,[19],1.18 (inactive)
same,z-score,[20],1.29
COC(=O)[C@@]1(Cc2ccc(F)cc2)[C@H]2c3cc(C(=O)N4CCCC4)n(CCc4c[nH]c5ccc(OC)cc45)c3C[C@H]2CN1C(=O)c1ccccc1,composite z-score,[1],1.51
same,z-score,[2],-4.66 (inactive)
same,z-score,[3],-0.23 (inactive)
same,z-score,[4],0.0041 (inactive)
same,z-score,[5],-0.556 (inactive)
same,composite z-score,[6],1.53
same,composite z-score,[7],1.62
same,composite z-score,[8],0.844
same,composite z-score,[9],0.736
same,composite z-score,[10],0.0332
same,z-score,[11],-1.06 (inactive)
same,composite z-score,[12],1.97
same,z-score,[13],4.03 (inactive)
same,z-score,[14],-0.165 (inactive)
same,z-score,[15],0.217 (inactive)
same,z-score,[16],-0.583 (inactive)
same,z-score,[17],1.03
same,z-score,[18],-3.07 (inactive)
same,z-score,[19],0.118 (inactive)
same,z-score,[20],-2.39
[N-]=[N+]=Nc1ccccc1C[C@@]1(C(=O)O)N=C(c2ccc(OCCCO)cc2)O[C@@H]1c1ccccc1,composite z-score,[1],0.104
same,z-score,[2],-0.275 (inactive)
same,z-score,[3],-0.078 (inactive)
same,z-score,[4],-0.585 (inactive)
same,z-score,[5],-0.218 (inactive)
same,composite z-score,[6],1.48
same,composite z-score,[7],0.0633
same,composite z-score,[8],0.0324
same,composite z-score,[9],0.779
same,composite z-score,[10],-0.0424
same,z-score,[11],-0.265 (inactive)
same,composite z-score,[12],0.273
same,z-score,[13],17.7 (active)
same,z-score,[14],1.37 (inactive)
same,z-score,[15],-1.14 (inactive)
same,z-score,[16],0.245 (inactive)
same,z-score,[17],-0.405
same,z-score,[18],-0.135 (inactive)
same,z-score,[19],1.27 (inactive)
same,z-score,[20],1.24
C=CC[C@]12N=C(c3ccc(OCCCO)cc3)O[C@H]1c1ccccc1N(C)C2=O,composite z-score,[1],0.305
same,z-score,[2],-4.59 (inactive)
same,z-score,[3],-1.2 (inactive)
same,z-score,[4],0.549 (inactive)
same,z-score,[5],-1.18 (inactive)
same,composite z-score,[6],-0.283
same,composite z-score,[7],0.435
same,composite z-score,[8],-0.0323
same,composite z-score,[9],0.468
same,composite z-score,[10],1.28
same,z-score,[11],-0.0028 (inactive)
same,composite z-score,[12],1.11
same,z-score,[13],31.9 (active)
same,z-score,[14],31.8 (active)
same,z-score,[15],4.16 (inactive)
same,z-score,[16],3.07 (inactive)
same,z-score,[17],0.289
same,z-score,[18],-2.49 (inactive)
same,z-score,[19],-0.582 (inactive)
same,z-score,[20],-1.8
COC(=O)c1c(CC[C@@H](CO)NC(=O)N[C@H](Cn2cc(-c3ccccc3C)nn2)C(C)C)oc(C(C)=O)c1C(=O)OC,composite z-score,[1],-0.338
same,z-score,[2],-2.66 (inactive)
same,z-score,[3],-0.673 (inactive)
same,z-score,[4],1.5 (inactive)
same,z-score,[5],-0.644 (inactive)
same,composite z-score,[6],-0.0581
same,composite z-score,[7],-0.003
same,composite z-score,[8],-0.123
same,composite z-score,[9],-0.171
same,composite z-score,[10],-0.272
same,z-score,[11],0.206 (inactive)
same,composite z-score,[12],-0.112
same,z-score,[13],0.791 (inactive)
same,z-score,[14],-0.0484 (inactive)
same,z-score,[15],1.56 (inactive)
same,z-score,[16],-0.52 (inactive)
same,z-score,[17],1.29
same,z-score,[18],-3.2 (inactive)
same,z-score,[19],-2.16 (inactive)
same,z-score,[20],-1.77
